Measured values taken from PubChem BioAssay (NCI).
About 83,000 compounds went through this panel and 20% of them were active in at least one assay; those are over-represented in the sample as a whole.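 Results are percent growth after 48 hours of single-concentration exposure. 100 means growth as in untreated cells, lower positive values show inhibition; negative values down to -100 show cell death.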 Calls of active or inactive are those of the source. Rule for the calls: active = growth percent below 10; inactive = the rest.

Legend:
Assay in all cases: NCI-60 one-dose screen, 48 h (100 = growth as untreated, 0 = no growth, -100 = all killed)
[1] = system: NCI-H23 lung; conditions: 10 µM unless noted
[2] = system: NCI-H226 lung; conditions: 10 µM unless noted
[3] = system: NCI-H322M lung; conditions: 10 µM unless noted
[4] = system: NCI-H460 lung; conditions: 10 µM unless noted
[5] = system: HOP-92 NSCLC; conditions: 10 µM
[6] = system: NCI-H522 lung; conditions: 10 µM
[7] = system: A549/ATCC NSCLC; conditions: 10 µM unless noted
[8] = system: 786-0 renal; conditions: 10 µM unless noted
[9] = system: COLO 205 colon; conditions: 10 µM unless noted
[10] = system: DU-145 prostate; conditions: 10 µM unless noted
[11] = system: K-562 leukemia; conditions: 10 µM unless noted
[12] = system: MALME-3M melanoma; conditions: 10 µM unless noted
[13] = system: MDA-MB-231 breast; conditions: 10 µM unless noted
[14] = system: RXF 393 renal; conditions: 10 µM unless noted
[15] = system: SF-268 CNS; conditions: 10 µM unless noted
[16] = system: SF-295 CNS; conditions: 10 µM unless noted
[17] = system: SF-539 CNS; conditions: 10 µM unless noted
[18] = system: UACC-257 melanoma; conditions: 10 µM unless noted
[19] = system: M14 melanoma; conditions: 10 µM unless noted

Measured: growth

COc1cc(-c2nc3c(c(C)nc4c3nnn4-c3ccccc3)c(=O)o2)cc(OC)c1OC
inactive: [1] 115% | [2] 104% | [3] 104% | [4] 115% | [5] 103% | [6] 103% | [7] 112% | [8] 104% | [9] 113% | [10] 111% | [11] 106% | [12] 104% | [13] 106% | [14] 108% | [15] 98.3% | [16] 104% | [17] 102% | [18] 119% | [19] 98.6%

CCC(C)(C)c1ccc(OCCCCCCN2CCNCC2)cc1
inactive: [1] 60% | [2] 92.7% | [3] 76.1% | [4] 17.7% | [5] 51.3% | [6] 95.5% | [7] 53.5% | [8] 59.5% | [10] 49.3% | [12] 72% | [13] 78.5% | [14] 35.9% | [15] 78.5% | [16] 84.4% | [17] 61.4% | [18] 75.9% | [19] 65.5%
active: [9] -50% | [11] -29%

CC[C@H](Nc1ncnc2nc[nH]c12)c1nc2cccc(NCc3ccc(C(=O)NO)o3)c2c(=O)n1-c1ccccc1
inactive: [1] 98.1% | [2] 109% | [3] 97.4% | [4] 111% | [5] 82.6% | [6] 76.7% | [7] 102% | [8] 94.1% | [9] 115% | [10] 101% | [11] 102% | [12] 77.1% | [13] 113% | [14] 110% | [15] 84.1% | [16] 102% | [17] 100% | [18] 102% | [19] 103%

CCn1cc(C(=O)O)c(=O)c2cc(F)c(N3CCN(S(=O)(=O)c4ccc(Cl)cc4)CC3)cc21
active: [1] -7.07% | [4] 5.92% | [5] -4.17% | [6] 8.39% | [16] 3.94%
inactive: [2] 60.1% | [3] 45.9% | [7] 14.6% | [8] 23.7% | [9] 12.1% | [10] 31.7% | [11] 21.4% | [12] 23.8% | [13] 41.1% | [14] 13.4% | [15] 22.7% | [17] 21.7% | [18] 29% | [19] 18.9%

COc1cc(N2C(=O)C=CC2=O)ccc1N1C(=O)C=CC1=O
active: [6] -59.8%
inactive: [1] 105% | [2] 105% | [3] 116% | [4] 104% | [5] 93.1% | [7] 103% | [8] 107% | [9] 53% | [10] 114% | [11] 64.5% | [12] 97.3% | [13] 116% | [14] 110% | [15] 105% | [16] 99.9% | [17] 101% | [18] 104% | [19] 103%

CCOc1nc(-c2ccccc2)cc2c(O)c(C(=O)N/N=C/c3ccccc3O)[nH]c(=O)c12
inactive: [1] 62.7% | [2] 106% | [3] 107% | [4] 107% | [5] 82.8% | [6] 81.9% | [7] 85.3% | [8] 103% | [9] 105% | [10] 97.6% | [11] 115% | [12] 119% | [13] 101% | [14] 81.3% | [15] 79.6% | [16] 103% | [17] 117% | [18] 88.6% | [19] 101%

COC(=O)c1ccc2[nH]c(O)c(C(=Nc3ccc(N(C)C(=O)CN4CCN(C)CC4)cc3)c3ccc(C)cc3)c2c1
active: [1] -9.95% | [2] 5.6% | [4] -43.1% | [6] -33.6% | [7] -30.2% | [8] -85.1% | [9] -61.2% | [10] -14.2% | [11] -32.9% | [12] -94.6% | [13] -22.9% | [14] -98.2% | [15] 5.16% | [16] 1.13% | [17] -96.1% | [18] -59.4% | [19] -83.7%
inactive: [3] 19.8% | [5] 38.7%

NC(N)=Nc1ccc(/C=C2\C=Cc3ccccc32)cc1
active: [5] 9.95% | [9] -77.9%
inactive: [1] 69.9% | [2] 74.6% | [3] 70.5% | [4] 63.5% | [6] 42.7% | [7] 78.6% | [8] 67.3% | [10] 80.9% | [11] 13.6% | [12] 88.8% | [13] 42.4% | [14] 63.7% | [15] 64.5% | [16] 80.6% | [17] 81.3% | [18] 77.5% | [19] 73.4%

Nc1ccc(S(=O)(=O)Nc2cc(F)cc(F)c2)cc1
inactive: [1] 111% | [2] 104% | [3] 114% | [4] 110% | [5] 99.9% | [6] 94.9% | [7] 119% | [8] 99.7% | [9] 112% | [10] 94.5% | [11] 71.9% | [12] 131% | [13] 90.9% | [14] 20.1% | [15] 130% | [16] 103% | [17] 85.6% | [18] 95.5% | [19] 91.1%

COC(=O)c1ccc2[nH]c(O)c(C(=Nc3ccc(N(C)C(=O)CN4CCN(C)CC4)cc3)c3ccc(N)cc3)c2c1
inactive: [1] 70% | [2] 56.5% | [3] 77.4% | [4] 105% | [5] 78.3% | [6] 75.5% | [7] 111% | [8] 63.9% | [9] 41.4% | [10] 96.8% | [11] 14% | [12] 83.5% | [13] 87.6% | [14] 56.7% | [15] 62.4% | [16] 99.1% | [17] 50.8% | [18] 125% | [19] 88%

CNCCCNCCCCNCCCN1C(=O)c2ccc3c4c(ccc(c24)C1=O)C(=O)N(CCCNCc1ccccc1OC)C3=O
active: [12] -26.1%
inactive: [1] 24.9% | [2] 35.7% | [3] 22.8% | [4] 13.5% | [5] 69% | [6] 31.3% | [7] 21.6% | [8] 38.6% | [9] 10.8% | [10] 29.1% | [11] 20.2% | [13] 47.3% | [14] 20.1% | [15] 17.7% | [16] 22.1% | [17] 21.7% | [18] 29.2% | [19] 24%

CC(=O)Nc1nc(C)c(C(=O)NN)s1
active: [5] 3.84%
inactive: [1] 103% | [2] 92.1% | [3] 96% | [4] 115% | [6] 97.5% | [7] 101% | [8] 93% | [9] 108% | [10] 105% | [11] 67.3% | [12] 120% | [13] 99% | [14] 104% | [15] 95.2% | [16] 133% | [17] 91.3% | [18] 108% | [19] 113%

Brc1ccc(-c2nc3ccccc3s2)cc1
inactive: [1] 92.4% | [2] 75.8% | [3] 92.7% | [4] 97.1% | [5] 97.7% | [6] 93.8% | [7] 106% | [8] 106% | [9] 106% | [10] 108% | [11] 96.2% | [12] 95.8% | [13] 82.4% | [14] 96% | [15] 90% | [16] 98% | [17] 93.2% | [18] 117% | [19] 97.7%

C/C(=N\Nc1cccc(Cl)n1)c1ccccn1
active: [2] -3.86% | [4] 5.39% | [7] 9.19% | [8] 8.33% | [11] 6.59% | [16] 0.34% | [17] 1.72% | [18] 2.3% | [19] -23.8%
inactive: [1] 16.8% | [3] 23.7% | [5] 40.5% | [6] 24.6% | [9] 10.6% | [10] 23.3% | [12] 21.6% | [13] 36.8% | [14] 24% | [15] 12.8%

Cc1cc2c(-c3nc4ccccc4n3C)c(O)c(O)cc2c(O)c1-c1c(C)cc2c(-c3nc4ccccc4n3C)c(O)c(O)cc2c1O
inactive: [1] 24.7% | [2] 68.1% | [3] 73% | [5] 52.1% | [6] 41.4% | [7] 26.7% | [8] 76% | [10] 43.5% | [11] 37.5% | [12] 86.1% | [13] 57.3% | [14] 62.7% | [15] 38.5% | [16] 26% | [17] 22.1% | [18] 82.9% | [19] 34.9%
active: [4] 7.3% | [9] 4.14%

CCOc1ccc(/C=N/NC(=O)c2cccc3ccccc23)cc1OCC
inactive: [1] 92.3% | [2] 96.7% | [3] 119% | [4] 101% | [5] 68.5% | [6] 87.4% | [7] 96.6% | [8] 102% | [9] 110% | [10] 106% | [11] 80.7% | [12] 114% | [13] 96% | [14] 109% | [15] 108% | [16] 89.1% | [17] 105% | [18] 109% | [19] 123%
